Compound activity: PubChem BioAssay, several laboratories
PABP FP inh = PABP poly(A) RNA binding inhibitors, primary screen, biochemical, fluorescence polarization, uHTS | 290,000 compounds, 1% hits | inhibition, % at 35 µM;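 note: calls also rest on retests at 20 µM and on dose response follow-up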
Target sequence (P11940 whole entry, looked up): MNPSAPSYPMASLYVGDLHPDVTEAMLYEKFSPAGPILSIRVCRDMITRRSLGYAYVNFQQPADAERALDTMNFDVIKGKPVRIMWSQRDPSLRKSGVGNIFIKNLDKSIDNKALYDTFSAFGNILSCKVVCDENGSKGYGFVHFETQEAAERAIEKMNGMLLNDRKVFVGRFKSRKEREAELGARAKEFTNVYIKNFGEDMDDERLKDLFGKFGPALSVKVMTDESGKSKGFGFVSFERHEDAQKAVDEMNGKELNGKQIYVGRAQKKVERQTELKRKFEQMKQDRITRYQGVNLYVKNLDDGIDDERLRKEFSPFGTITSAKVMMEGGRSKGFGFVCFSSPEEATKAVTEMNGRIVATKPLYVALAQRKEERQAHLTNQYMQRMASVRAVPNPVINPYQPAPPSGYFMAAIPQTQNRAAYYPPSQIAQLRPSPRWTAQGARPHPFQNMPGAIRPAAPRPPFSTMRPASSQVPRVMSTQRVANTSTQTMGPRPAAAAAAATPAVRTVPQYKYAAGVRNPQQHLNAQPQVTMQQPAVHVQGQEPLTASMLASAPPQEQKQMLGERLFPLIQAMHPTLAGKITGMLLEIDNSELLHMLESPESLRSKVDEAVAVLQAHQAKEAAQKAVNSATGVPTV
eIF4H FP inh = human eIF4H binding inhibitors, primary screen, translation initiation inhibitor project, biochemical, uHTS, fluorescence polarization; Eukaryotic translation initiation factor 4H (Homo sapiens), Q15056; eIF4H fluorescence polarization binding assay; inhibition, % at 35 µM; 290,000 compounds, 0.94% hits;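 note: calls also rest on retests at 20 µM and on dose response follow-up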
eIF4E-4G inh = eIF4E–eIF4G protein interaction inhibitors, primary screen, biochemical, uHTS, TR-FRET, eIF4GI fragment. Eukaryotic translation initiation factor 4E (Mus musculus) + Eukaryotic translation …. TR-FRET eIF4E-eIF4GI(517-606) binding, 2 h. inhibition, % at 21.7 µM. 220,000 compounds, 0.37% hits. AID 782, 2007;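 active = inhibition above about 30%, limit read from the data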;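 note: 0% = full FRET control wells and 100% = background wells lacking eIF4GI fragment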
PERK inhibitor = block of dimerizer-induced PERK translation repression, primary screen, PERK inhibitor project, CHO PERK-DD cells, SEAP luminescence, HTS; inhibition, % at 5.6 µM; CHO PERK-DD fusion, SEAP luminescence translation reporter; Eukaryotic translation initiation factor 2-alpha kinase 3 (Homo sapiens), Q9NZJ5; 220,000 compounds, 0.17% hits;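 active = inhibition above the mean inhibition of all tested compounds plus 3 SD, set separately per screening campaign, cut at about 2.9% in these data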;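 note: PERK kinase domain activated by AP20187 dimerizer at 100 nM; 0% = DMSO with dimerizer and 100% = rapamycin at 8.4 µM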
MLLE-PAM2 inh = inhibitors of PABP1 MLLE–PAM2 peptide binding, primary screen, biochemical, fluorescence polarization, FITC-PAM2, GST-MLLE; Polyadenylate-binding protein 1 (Homo sapiens), P11940; inhibition, % at 20 µM; 360,000 compounds, 0.36% hits; AID 588489, 2011; in the data active = inhibition above about 35%, passing the limit was not always enough;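 note: plate controls were DMSO wells with GST-MLLE for no effect and wells lacking GST-MLLE protein for full effect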
The depositor's hits bear a star; i = inactive; ? = inconclusive; · = no result shown; + = active, no number. The list is not random: actives were taken first. Their share in the collection is about 1.6%. Unless noted, the rule behind the calls is not given here.

SMILES | PABP FP inh | eIF4H FP inh | eIF4E-4G inh | PERK inhibitor | MLLE-PAM2 inh
Cc1ccccc1N1C(=O)NC(=O)/C(=C\c2ccc3c(c2)CCCN3Cc2ccccc2)C1=O | -3.9 | 43.0 | 0.6 | 0.7 | 64.9
CN1C(=O)NC(=O)/C(=C/c2ccc([N+](=O)[O-])s2)C1=O | 37.5* | 63.7* | 0.7 | 0.2 | 22.5
CC(=O)[C@H]1CCC2C3CC[C@H]4C[C@@H](O)CC[C@]4(C)C3CC[C@@]21C (some centres undefined) | · | · | · | · | 6.9
CCOC(=O)/C(CCCN(CC)CC)=N\O | 56.1* | 4.6 | 4.8 | 0.1 | -123.2
Cc1c2cnn(CC(=O)N3CCC4(CC3)OCCO4)c(=O)c2c(C)n1Cc1cccc(Cl)c1 | 17.4 | -1.3 | · | · | 12.5
C1=C(c2c[nH]c3ccccc23)CCNC1 | 82.5* | 95.0* | -0.8 | 1.1 | ·
CCOP1(=S)Oc2cc3c(cc2C(C(=O)OC)(C(F)(F)F)O1)OCO3 (centres undefined) | 8.8 | -8.2 | 21.1 | 0.9 | 23.8
CCCCC(=O)N/N=C/c1c(O)n(CCCC)c(=S)[nH]c1=O | -1.4 | 9.2 | -1.4 | 0.9 | -7.6
COc1ccc(N2C(=O)/C(=C/C=C/c3ccccc3[N+](=O)[O-])C(=O)NC2=S)cc1 | -10.9 | 36.1 | 35.7* | -0.4 | ·
Cn1c[n+](C)cc1C(O)c1ccccc1 (centres undefined) | 64.8* | 7.3 | 10.8 | -0.6 | -140.2
O=C1C(Cl)=CC(=Nc2ccc(O)cc2)C=C1Cl | · | · | · | · | 45.6*
CCN(CC)C(=O)c1ccc(NC(=O)c2cccc(S(=O)(=O)N3CCN(Cc4ccccc4)CC3)c2)cc1 | · | · | · | · | 1.5
O=C(c1ccc(Cl)cc1)N1CCC2(CC1)OCCO2 | 0.1 | 1.6 | · | · | 1.6
O=C1NC(=O)C(=Cc2csc3ccccc23)C(=O)N1 | 17.2 | 37.9 | 7.0 | 0.2 | 40.7*
CCCCC/C(=N/O)c1c(C)[nH]c2ccccc12 | 9.1 | 5.3 | -1.3 | 0.8 | 2.4
O=C1NC(=O)N(c2ccc3c(c2)OCO3)C(=O)/C1=C\c1ccc(N2CCCCC2)o1 | 2.1 | ? | 1.9 | 0.7 | -162.9
O=[N+]([O-])[N-][n+]1cnn(Cc2ccccc2)c1 | 7.1 | 2.0 | 2.8 | -0.1 | 1.1
C=CCn1c(O)c(/C(C)=N/N2CCCCCC2)c(=O)[nH]c1=O | 4.1 | -3.8 | 0.7 | -2.2 | 5.7
O=c1c2ccccc2nc(-c2ccccc2)n1-c1ccc(O)cc1 | -2.0 | 2.4 | -1.0 | 1.5 | 4.7
CCC1(OC(=O)CN)C(=O)OCc2c1cc1n(c2=O)Cc2cc3ccccc3nc2-1 (centres undefined) | -3.7 | 6.1 | 0.0 | 4.9* | 0.4
O=C(O)Cn1cc(/C=C2\C(=O)NC(=O)N(Cc3ccco3)C2=O)c2ccccc21 | 127.2* | ? | 3.0 | 1.6 | -26.6
CCOC(=O)COc1ccc(/C=C2\C(=O)NC(=S)N(c3ccc(OC)cc3)C2=O)cc1OC | -10.2 | -5.6 | · | · | 39.3*
COC(=O)COc1ccc(/C=C2\C(=O)NC(=S)N(c3ccc(C)cc3)C2=O)cc1OC | -14.1 | -9.3 | · | · | 17.5
O=C(O)c1ccc2c(c1)C1C(Cl)C(Sc3ccccc3[N+](=O)[O-])CC1C(c1cccc([N+](=O)[O-])c1)N2 (centres undefined) | -5.6 | 99.2 | 1.2 | 0.2 | 13.3
O=C1NC(=O)N(c2ccccc2)C(=O)/C1=C\c1ccc([N+](=O)[O-])o1 | 56.6* | 78.0* | 13.8 | 0.6 | ·
SMILES | PABP FP inh | eIF4H FP inh | eIF4E-4G inh | PERK inhibitor | MLLE-PAM2 inh
CCOC(=O)c1c(C)[nH]c(C(=O)C(C)N2CCCC2)c1C (centres undefined) | -5.0 | 5.7 | 0.2 | -0.3 | 0.4
CNC(=O)O/N=C/c1nn(C(=O)C(C)(C)C)cc1Br | 13.2 | -8.7 | 1.6 | 3.2* | -1.9
CCN(CC)C(=O)c1ccc(NC(=O)c2cccc(F)c2)cc1 | -4.4 | -9.8 | -5.2 | -0.7 | -18.5
CN[C@@H]1C[C@@H](c2ccc(Cl)c(Cl)c2)c2ccccc21 | -8.8 | 8.0 | 98.9* | 0.3 | ·
CCN(CC)C(=O)c1ccc2c(c1)C1C(Cl)C(Sc3ccccc3[N+](=O)[O-])CC1C(C(=O)O)N2 (centres undefined) | 95.0* | 90.5* | 7.3 | 0.1 | 38.8
CCOc1ccc2nc(N=Nc3c(O)[nH]c(=O)[nH]c3=O)sc2c1 | 1.3 | -16.2 | -2.1 | 0.7 | 6.6
O=C1NC(=O)N(Cc2ccco2)C(=O)/C1=C\c1cccn1CCOc1ccc(Cl)cc1 | -1.2 | ? | 0.5 | 1.0 | -20.8
Cc1cccc(OCCn2cccc2/C=C2/C(=O)NC(=O)N(Cc3ccco3)C2=O)c1 | 45.2* | 52.7* | 8.6 | -0.3 | -27.3
O=C1NC(=O)N(Cc2ccco2)C(=O)/C1=C/c1ccc(-c2cccc([N+](=O)[O-])c2)o1 | + | 78.2* | 6.5 | 0.8 | -0.2
COP(=S)(OC)Oc1ccc(Sc2ccc(OP(=S)(OC)OC)cc2)cc1 | · | · | · | · | 36.3*
Cc1ccc(-n2c(O)c(C=Nc3ccc(S(=O)(=O)N(C)C)cc3)c(=O)[nH]c2=O)cc1 | 125.4* | ? | 3.2 | 1.3 | -3.2
CN(C)CP(=O)(Nc1ccccc1)N(C)C (centres undefined) | 11.9 | 9.9 | -6.7 | 0.4 | 3.4
CCOc1cc(/C=C2\C(=O)NC(=O)N(C)C2=O)cc([N+](=O)[O-])c1O | -8.1 | 0.4 | -1.3 | 0.6 | -23.2
COc1cc2c(cc1O)C[C@H]1NCCc3cc4c(c-2c31)OCO4 | 2.0* | 64.4* | 4.9 | -0.5 | -6.1
CN1C(=O)NC(=O)/C(=C/c2ccc([N+](=O)[O-])o2)C1=O | 48.8* | ? | 10.3 | 1.8 | ·
COc1cc2c(cc1OC)-c1c3c(cc4c1[C@@H](C2)N(C)CC4)OCO3 | -2.5 | 15.8 | 6.3 | -1.2 | -33.3
S=C(c1ccc(Cl)cc1)N1CCOCC1 | 2.1 | -13.6 | 19.8 | 0.7 | 44.4*
COc1cccc(N2C(=O)NC(=O)/C(=C/c3ccc([N+](=O)[O-])s3)C2=O)c1 | 33.1* | 51.3 | 8.8 | 0.0 | 14.3
COc1ccc(CC2C(=O)N(C)C(=O)N(C)C2=O)c(OC)c1 | -0.9 | -2.7 | 7.9 | 0.5 | 42.1*
CN1C(=O)C(c2ccccc2)C(=O)N(C)C1=O | · | · | · | · | -2.2
CC(=O)Nc1ccc(OC(=O)N(C)c2ccccc2)cc1 | 86.9 | + | 4.0 | 0.3 | 12.3
CCOCCCn1c(N)c(C(=O)Nc2sc3c(c2C(=O)OC)CCCC3)c2nc3ccccc3nc21 | 33.9 | ? | -5.2 | -0.9 | -2.3
Cc1ccc(N2C(=O)NC(=O)/C(=C/c3ccoc3)C2=O)cc1 | ? | ? | 35.3* | 1.1 | -83.5
O=C1NC(=O)C(=Cc2ccccc2[N+](=O)[O-])C(=O)N1 | · | · | · | · | 30.9
Cc1ccc(N=Cc2c(O)n(C)c(=O)n(C)c2=O)cc1 | -6.4 | -7.1 | · | · | -6.9
Cc1ccc(Cn2cc(C=O)c3ccccc32)cc1 | -4.7 | -3.3 | · | · | 0.2
